Source: PubChem BioAssay
Active and inactive are the calls of the source.

Legend:
[1] = tested on: Plasmodium falciparum Sir2 (PF13_0152, Sir2A); test: pfSir2 binders on small-molecule microarrays, primary screen, biochemical, small-molecule microarray, 635 nm fluorescence (AID 1098); details: small-molecule microarray binding, fluorescence 635 nm; higher = more signal;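 further: score merges spot fluorescence intensity with its signal-to-noise ratio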
[2] = small-molecule microarray binders of probe aDKK1, primary screen, biochemical, biotinylated probe, 635/667 nm fluorescence (AID 1099); details: higher = more signal;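 further: score merges 667nm spot fluorescence with signal to noise across triplicate slides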
[3] = small-molecule microarray binders of probe aCHRDL2, primary screen, biochemical, biotinylated probe, 635/667 nm fluorescence (AID 1100); details: higher = more signal
[4] = splicing luciferase reporter signal modulators, primary screen, spliceosome inhibition project, cell-based, HEK293, splice +/- reporter (AID 1101); details: luminescence, 24 h, higher = more signal, called active from +8 up or from −8 down;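 further: HEK293 cells carrying a splicing-competent luciferase reporter gene; test concentration not given here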
[5] = target: Fibroblast growth factor 10 (Homo sapiens) (UniProt O15520); test: FGF10 binders on small-molecule microarrays, primary screen, biochemical, small-molecule microarray, 635 nm fluorescence (AID 1102); details: FGF10 binding, fluorescence 635 nm, higher = more signal
[6] = tested on: glycogen synthase kinase-3 (GSK3A per assay name; protocol says GSK3B); test: GSK3 binders on small-molecule microarrays, primary screen, biochemical, small-molecule microarray, 635 nm fluorescence, GSK3A (AID 1103); details: small-molecule microarray binding, fluorescence 635 nm; higher = more signal; further: the record names both GSK3A and GSK3B
[7] = target: Epidermal growth factor receptor (Homo sapiens) (UniProt P00533); test: EGFR binders on small-molecule microarrays, primary screen, biochemical, small-molecule microarray, 635 nm fluorescence (AID 1104); details: EGFR binding, higher = more signal;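 further: score merges 667 nm emission intensity with spot signal to noise over triplicate slides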
[8] = target: Follistatin-related protein 3 (Homo sapiens) (UniProt O95633); test: FSTL3 binders on small-molecule microarrays, primary screen, biochemical, small-molecule microarray, 635 nm fluorescence (AID 1105); details: FSTL3 binding, higher = more signal;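 further: score merges emission near 667 nm and signal to noise per printed spot across three slides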
[9] = target: Dickkopf-related protein 1 (Homo sapiens) (UniProt O94907); test: DKK1 binders on small-molecule microarrays, primary screen, biochemical, small-molecule microarray, 635 nm fluorescence scan (AID 1106); details: DKK1 binding, higher = more signal;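 further: score merges emission near 667 nm with signal to noise over three replicate slides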
[10] = tested on: Inhibin beta A chain (activin A); test: INHBA (activin A) binders on microarrays, primary screen, biochemical, small-molecule microarray, 635 nm fluorescence scan (AID 1107); details: small-molecule microarray binding, higher = more signal;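 further: mouse activin A protein probed at 4.33 µg/mL on printed slides; score merges bound-protein fluorescence near 667 nm with spot signal-to-noise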
[11] = tested on: Human papillomavirus type 1a protein E7 (residues 44-93); test: HPV1a E7 fragment binders on microarrays, primary screen, biochemical, small-molecule microarray, residues 44-93, 635 nm fluorescence (AID 1108); details: small-molecule microarray binding, fluorescence 635 nm; higher = more signal;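 further: E7 fragment applied at 1 µg/mL in TBST for 1 h at 4 C; score combines spot fluorescence with its signal to noise ratio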
[12] = modulators of HCV replicon luciferase signal, primary screen, HCV replication inhibitor project, Huh7 cells, luciferase reporter (AID 1109); details: 48 h, higher = more signal;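 further: huh7 hepatoma cells harbouring a luciferase neomycin HCV replicon reporter; luciferase luminescence as measure of HCV replicon replication; test concentration not given here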
[13] = target: Left-right determination factor 2 (Homo sapiens) (UniProt O00292); test: LEFTY2 binders on small-molecule microarrays, primary screen, biochemical, small-molecule microarray, 635 nm fluorescence scan (AID 1110); details: LEFTY2 binding, higher = more signal
[14] = target: Calmodulin-1 (Homo sapiens) (UniProt P0DP23); test: CALM1 binders on microarrays, EGTA buffer, profiling panel, biochemical, small-molecule microarray, Cy5-labelled CALM1 (AID 1111); details: Cy5-CALM1 binding fluorescence, higher = more signal;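 further: labelled calmodulin applied in Tris saline Tween buffer holding calcium plus EGTA and DTT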
[15] = target: Calmodulin-1 (Homo sapiens) (UniProt P0DP23); test: calcium-bound CALM1 binders on microarrays, profiling panel, artefact control for SMM control-protein annotation, biochemical, small-molecule microarray, Cy5-labelled CALM1, plus calcium (AID 1112); details: Cy5-CALM1 binding fluorescence, higher = more signal;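 further: score merges spot fluorescence with signal to noise from triplicate slides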
[16] = small-molecule microarray binders of probe aWnt5a, primary screen, biochemical, biotinylated probe, 635/667 nm fluorescence (AID 1113); details: higher = more signal;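 further: score merges 667 nm fluorescence intensity with signal-to-noise per printed feature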
[17] = small-molecule microarray binders of probe aShh, primary screen, biochemical, biotinylated probe, 635/667 nm fluorescence (AID 1114); details: higher = more signal;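 further: probe is biotin-labelled aShh protein from a stem cell growth factor screen; measures binding of labelled protein to compounds printed on the slide; score merges feature fluorescence at 667 nm with signal-to-noise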
[18] = small-molecule microarray binders of probe aNog, primary screen, biochemical, biotinylated probe, 635/667 nm fluorescence (AID 1115); details: higher = more signal;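 further: probe is biotinylated aNog protein used at 0.15 µg/mL for 1 h at 4 C; z-score combines 667 nm fluorescence of each spot with its signal to noise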
[19] = target: Torsin-1A-interacting protein 1 (Homo sapiens) (UniProt Q5JTV8); test: LAP1 binders from COS7 cell lysate, primary screen, small-molecule microarray, 635/667 nm fluorescence (AID 1116); details: COS7-hLAP1 lysate binding, 635 nm fluorescence, higher = more signal
[20] = target: Alpha-bungarotoxin (Bungarus multicinctus) (UniProt P60615); test: alpha-bungarotoxin binders on microarray, profiling panel, artefact control for SMM control protein annotation, biochemical, small-molecule microarray, Alexa647 label, 635/667 nm fluorescence (AID 1117); details: alpha-BTX-A647 binding fluorescence, higher = more signal
Chain of Alpha-bungarotoxin (Bungarus multicinctus) (P60615 whole entry, looked up): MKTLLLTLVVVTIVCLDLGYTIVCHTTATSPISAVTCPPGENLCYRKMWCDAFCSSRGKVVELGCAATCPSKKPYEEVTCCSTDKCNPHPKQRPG

Chain of Epidermal growth factor receptor (Homo sapiens) (P00533 whole entry, looked up): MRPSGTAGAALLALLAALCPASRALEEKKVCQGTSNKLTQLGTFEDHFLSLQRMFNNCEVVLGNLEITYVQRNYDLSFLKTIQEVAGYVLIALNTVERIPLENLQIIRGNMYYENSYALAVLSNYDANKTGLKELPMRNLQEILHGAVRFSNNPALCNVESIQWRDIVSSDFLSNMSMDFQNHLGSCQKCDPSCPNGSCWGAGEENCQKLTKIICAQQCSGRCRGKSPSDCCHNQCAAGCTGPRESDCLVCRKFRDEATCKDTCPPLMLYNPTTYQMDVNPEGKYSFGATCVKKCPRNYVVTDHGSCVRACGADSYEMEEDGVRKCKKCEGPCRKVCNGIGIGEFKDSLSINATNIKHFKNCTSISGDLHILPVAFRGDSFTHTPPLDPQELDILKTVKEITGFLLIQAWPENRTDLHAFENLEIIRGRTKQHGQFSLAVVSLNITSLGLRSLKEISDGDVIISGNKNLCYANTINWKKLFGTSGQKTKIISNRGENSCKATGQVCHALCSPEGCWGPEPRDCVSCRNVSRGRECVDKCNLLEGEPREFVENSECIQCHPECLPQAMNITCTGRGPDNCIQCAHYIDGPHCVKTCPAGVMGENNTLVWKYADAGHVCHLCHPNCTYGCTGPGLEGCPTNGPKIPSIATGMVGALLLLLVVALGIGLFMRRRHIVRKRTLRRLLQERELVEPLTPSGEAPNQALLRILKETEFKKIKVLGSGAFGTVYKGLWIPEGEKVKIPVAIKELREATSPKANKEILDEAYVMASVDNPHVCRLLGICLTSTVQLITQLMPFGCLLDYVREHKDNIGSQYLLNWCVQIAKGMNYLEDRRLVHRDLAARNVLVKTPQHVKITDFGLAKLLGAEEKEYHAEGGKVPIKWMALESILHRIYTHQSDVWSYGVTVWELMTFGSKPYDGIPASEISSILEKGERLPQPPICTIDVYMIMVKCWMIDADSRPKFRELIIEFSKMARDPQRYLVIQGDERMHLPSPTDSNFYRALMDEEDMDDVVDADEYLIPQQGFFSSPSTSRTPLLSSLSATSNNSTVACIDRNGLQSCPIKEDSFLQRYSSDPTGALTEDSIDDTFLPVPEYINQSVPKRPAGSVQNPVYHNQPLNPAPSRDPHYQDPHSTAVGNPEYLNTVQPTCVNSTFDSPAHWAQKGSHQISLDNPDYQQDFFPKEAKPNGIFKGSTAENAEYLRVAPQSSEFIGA
Chain of Dickkopf-related protein 1 (Homo sapiens) (O94907 whole entry, looked up): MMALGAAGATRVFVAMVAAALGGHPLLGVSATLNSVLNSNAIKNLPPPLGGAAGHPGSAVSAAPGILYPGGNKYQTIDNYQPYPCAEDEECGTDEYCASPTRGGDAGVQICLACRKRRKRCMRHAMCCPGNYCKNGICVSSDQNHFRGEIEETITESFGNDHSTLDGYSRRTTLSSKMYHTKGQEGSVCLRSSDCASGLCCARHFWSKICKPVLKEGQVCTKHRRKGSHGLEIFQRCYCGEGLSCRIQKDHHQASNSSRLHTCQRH
Chain of Fibroblast growth factor 10 (Homo sapiens) (O15520 whole entry, looked up): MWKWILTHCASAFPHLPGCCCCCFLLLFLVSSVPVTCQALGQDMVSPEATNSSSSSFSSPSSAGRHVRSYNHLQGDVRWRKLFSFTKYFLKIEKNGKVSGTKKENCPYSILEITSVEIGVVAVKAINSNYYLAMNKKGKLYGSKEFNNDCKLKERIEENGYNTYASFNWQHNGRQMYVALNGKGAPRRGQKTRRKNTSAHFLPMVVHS
Chain of Left-right determination factor 2 (Homo sapiens) (O00292 whole entry, looked up): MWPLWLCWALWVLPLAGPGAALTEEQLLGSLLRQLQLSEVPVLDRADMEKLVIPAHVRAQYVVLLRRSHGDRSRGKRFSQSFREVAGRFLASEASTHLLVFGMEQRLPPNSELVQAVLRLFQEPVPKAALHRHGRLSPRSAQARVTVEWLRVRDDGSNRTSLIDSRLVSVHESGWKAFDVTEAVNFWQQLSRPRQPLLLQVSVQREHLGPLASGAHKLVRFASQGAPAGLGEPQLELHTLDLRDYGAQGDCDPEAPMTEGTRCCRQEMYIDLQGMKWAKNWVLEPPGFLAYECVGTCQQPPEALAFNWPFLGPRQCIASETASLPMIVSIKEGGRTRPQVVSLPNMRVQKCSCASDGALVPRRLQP
Chain of Torsin-1A-interacting protein 1 (Homo sapiens) (Q5JTV8 whole entry, looked up): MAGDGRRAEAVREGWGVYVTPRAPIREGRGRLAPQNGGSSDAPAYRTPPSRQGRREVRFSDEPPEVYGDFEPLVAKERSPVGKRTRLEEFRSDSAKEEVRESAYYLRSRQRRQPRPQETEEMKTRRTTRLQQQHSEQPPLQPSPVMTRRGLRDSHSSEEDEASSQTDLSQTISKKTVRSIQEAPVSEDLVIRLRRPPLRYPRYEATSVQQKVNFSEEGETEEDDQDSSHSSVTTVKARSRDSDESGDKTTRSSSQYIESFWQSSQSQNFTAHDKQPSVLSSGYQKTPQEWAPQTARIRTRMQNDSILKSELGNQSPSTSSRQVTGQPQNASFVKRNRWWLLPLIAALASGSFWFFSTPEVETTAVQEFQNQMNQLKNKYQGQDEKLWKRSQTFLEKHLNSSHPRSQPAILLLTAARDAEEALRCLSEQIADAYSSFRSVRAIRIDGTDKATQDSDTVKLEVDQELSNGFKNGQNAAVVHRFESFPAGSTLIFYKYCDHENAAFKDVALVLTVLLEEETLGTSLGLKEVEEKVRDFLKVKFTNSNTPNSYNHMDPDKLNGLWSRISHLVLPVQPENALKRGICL
Chain of Follistatin-related protein 3 (Homo sapiens) (O95633 whole entry, looked up): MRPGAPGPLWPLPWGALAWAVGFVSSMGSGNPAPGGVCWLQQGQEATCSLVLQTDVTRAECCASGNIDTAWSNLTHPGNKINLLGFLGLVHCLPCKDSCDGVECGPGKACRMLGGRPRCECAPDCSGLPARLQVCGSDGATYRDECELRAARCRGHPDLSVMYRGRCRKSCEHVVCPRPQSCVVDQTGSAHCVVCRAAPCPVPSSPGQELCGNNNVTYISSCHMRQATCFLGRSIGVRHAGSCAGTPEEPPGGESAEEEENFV

## COc1ccccc1CN1C(=O)c2ccccc2[C@@]2(Cc3ccccc3N(C(C)C)C2=O)[C@@H]1c1ccc(CO)cc1
[1]
  composite z-score: 0.139
[2]
  composite z-score: -0.119
[3]
  composite z-score: 0.414
[4]
  z-score: -0.938 (inactive)
[5]
  composite z-score: -0.194
[6]
  composite z-score: -0.467
[7]
  composite z-score: -0.418
[8]
  composite z-score: -0.119
[9]
  composite z-score: -0.39
[10]
  composite z-score: 0.602
[11]
  composite z-score: -0.0853
[12]
  z-score: -0.318
[13]
  composite z-score: -0.88
[14]
  composite z-score: -0.37
[15]
  composite z-score: -0.772
[16]
  composite z-score: -0.12
[17]
  composite z-score: -0.0553
[18]
  composite z-score: 0.005
[19]
  composite z-score: -0.509
[20]
  composite z-score: 1.12

## COCCOC(=O)N1C(=O)[C@@]2(c3cc(C#CC4(O)CCCCCC4)ccc31)[C@H](C(=O)N1CCN(c3ncccn3)CC1)[C@H]1C(=O)O[C@H](c3ccccc3)[C@H](c3ccccc3)N1[C@@H]2c1ccc(OCCO)cc1
[1]
  composite z-score: 1.4
[2]
  composite z-score: 0.0932
[3]
  composite z-score: -0.0616
[4]
  z-score: -0.702 (inactive)
[5]
  composite z-score: 1.18
[6]
  composite z-score: 1.3
[7]
  composite z-score: 0.729
[8]
  composite z-score: 1.19
[9]
  composite z-score: 0.738
[10]
  composite z-score: 0.274
[11]
  composite z-score: 1.01
[12]
  z-score: -1.38
[13]
  composite z-score: 0.519
[14]
  composite z-score: 0.942
[15]
  composite z-score: 0.0751
[16]
  composite z-score: 0.0136
[17]
  composite z-score: 0.637
[18]
  composite z-score: 0.42
[19]
  composite z-score: 0.889
[20]
  composite z-score: 1.33

## O=C1C[C@@H](O)[C@@H](O)[C@@H]2[C@@H]3C(=O)N(c4ccc(F)cc4F)C(=O)[C@@H]3CC[C@@H]12
[1]
  composite z-score: 0.341
[2]
  composite z-score: -0.343
[3]
  composite z-score: -0.602
[4]
  z-score: 0.337 (inactive)
[5]
  composite z-score: 0.627
[6]
  composite z-score: 0.169
[7]
  composite z-score: 0.463
[8]
  composite z-score: 0.447
[9]
  composite z-score: 0.612
[10]
  composite z-score: 0.199
[11]
  composite z-score: 0.461
[12]
  z-score: 0.586
[13]
  composite z-score: 0.585
[14]
  composite z-score: -0.0799
[15]
  composite z-score: -0.389
[16]
  composite z-score: 0.441
[17]
  composite z-score: -0.221
[18]
  composite z-score: -0.22
[19]
  composite z-score: 0.408
[20]
  composite z-score: -0.157

## C#CCCCON=C1C[C@@H](O)[C@@H](O)[C@@H]2[C@@H]3C(=O)N(CCC(=O)OCC)C(=O)[C@@H]3CC[C@@H]12
[1]
  composite z-score: -0.346
[2]
  composite z-score: 1.17
[3]
  composite z-score: 1.51
[4]
  z-score: 0.907 (inactive)
[5]
  composite z-score: -0.0714
[6]
  composite z-score: -0.493
[7]
  composite z-score: -0.905
[8]
  composite z-score: -0.911
[9]
  composite z-score: -0.908
[10]
  composite z-score: 0.459
[11]
  composite z-score: -0.58
[12]
  z-score: -2.78
[13]
  composite z-score: -0.174
[14]
  composite z-score: -0.335
[15]
  composite z-score: 0.0811
[16]
  composite z-score: -0.0748
[17]
  composite z-score: 0.246
[18]
  composite z-score: 0.206
[19]
  composite z-score: -0.221
[20]
  composite z-score: 1.04

## CCOC(=O)NN=C1C[C@@H](O)[C@@H](O)[C@@H]2[C@@H]3C(=O)N(C4CCCCC4)C(=O)[C@@H]3CC[C@@H]12
[1]
  composite z-score: 0.104
[2]
  composite z-score: -0.192
[3]
  composite z-score: -0.499
[4]
  z-score: 1.06 (inactive)
[5]
  composite z-score: 0.534
[6]
  composite z-score: 0.132
[7]
  composite z-score: 0.34
[8]
  composite z-score: 0.297
[9]
  composite z-score: 0.476
[10]
  composite z-score: 0.212
[11]
  composite z-score: 0.0883
[12]
  z-score: -0.336
[13]
  composite z-score: 0.342
[14]
  composite z-score: -0.29
[15]
  composite z-score: -0.401
[16]
  composite z-score: -0.0462
[17]
  composite z-score: -0.341
[18]
  composite z-score: -0.158
[19]
  composite z-score: 0.109
[20]
  composite z-score: 0.601

## O=C1[C@H]2[C@H]3[C@H](O)[C@H](O)CC(=NOCc4ccccc4)[C@@H]3CC[C@H]2C(=O)N1C1CCCCC1
[1]
  composite z-score: 0.991
[2]
  composite z-score: -0.28
[3]
  composite z-score: 0.218
[4]
  z-score: 0.568 (inactive)
[5]
  composite z-score: -0.069
[6]
  composite z-score: -0.0273
[7]
  composite z-score: 0.0374
[8]
  composite z-score: -0.0832
[9]
  composite z-score: -0.484
[10]
  composite z-score: -0.28
[11]
  composite z-score: 0.422
[12]
  z-score: -1.11
[13]
  composite z-score: -0.102
[14]
  composite z-score: -0.161
[15]
  composite z-score: -0.408
[16]
  composite z-score: -0.206
[17]
  composite z-score: -0.265
[18]
  composite z-score: -0.169
[19]
  composite z-score: 0.467
[20]
  composite z-score: -0.0059

## CCOC(=O)CCN1C(=O)[C@H]2[C@H]3[C@H](O)[C@H](O)CC(=O)[C@H]3CC[C@H]2C1=O
[1]
  composite z-score: -0.0527
[2]
  composite z-score: -0.202
[3]
  composite z-score: -0.723
[4]
  z-score: -1.11 (inactive)
[5]
  composite z-score: 0.685
[6]
  composite z-score: 0.765
[7]
  composite z-score: 0.4
[8]
  composite z-score: 0.565
[9]
  composite z-score: 0.745
[10]
  composite z-score: -0.0903
[11]
  composite z-score: 0.182
[12]
  z-score: -1.07
[13]
  composite z-score: 0.412
[14]
  composite z-score: 0.0492
[15]
  composite z-score: -0.375
[16]
  composite z-score: -0.201
[17]
  composite z-score: -0.229
[18]
  composite z-score: -0.201
[19]
  composite z-score: 0.619
[20]
  composite z-score: 0.0323

## CC(=O)C[C@H](O)[C@@H](NC(=O)OC(C)(C)C)C(C)C
[1]
  composite z-score: -0.276
[2]
  composite z-score: -0.186
[3]
  composite z-score: -0.306
[4]
  z-score: -0.797 (inactive)
[5]
  composite z-score: -0.456
[6]
  composite z-score: -1.45
[7]
  composite z-score: -0.397
[8]
  composite z-score: -0.441
[9]
  composite z-score: -0.31
[10]
  composite z-score: 0.123
[11]
  composite z-score: -2.43
[12]
  z-score: 0.479
[13]
  composite z-score: -0.319
[14]
  composite z-score: -0.292
[15]
  composite z-score: -0.327
[16]
  composite z-score: -0.203
[17]
  composite z-score: 0.0121
[18]
  composite z-score: -0.0926
[19]
  composite z-score: -0.547
[20]
  composite z-score: 0.0557
